# A number with no mark means an inactive call. Inconclusive results are not listed. Where a call stands in place of a potency, no number is given. Activity calls are given as the source filed them. Calls come from the whole dose curve; as a rule, active = well fitted curve in the direction sought with a large enough effect in the repeat runs; inconclusive = weak or mixed curves; inactive = no such curve, though single readings can be large; an effect the other way counts as inactive or inconclusive.
# Experiments:
# [1] = A CellTox Green Cytotoxicity Assay to monitor cytotoxicity in HEK293 cells - 40 hour (AID 1224871); note: nearly all actives have a fitted effect of over 45% in size
# Summary of the method: (§1)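 Real-time, in one plate: 600 HEK293 cells/well with dead-cell DNA dye, pinned compound after 5 h, 37 C incubation over 40 h; viable cells give no appreciable fluorescence.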
# [2] = qHTS RealTime-Glo MT Cell Viability Assay in HEK293 cells - 16 hour (AID 1224872); note: nearly all actives have a fitted effect of over 50% in size; note: potency is the fitted concentration of half-maximal effect
# Summary of the method: (§2)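 Cells + reagent dispensed (600 cells/well, HEK293) → 5 h at 37 C/5% CO2 → 23 nL compound in DMSO pinned → 40 h at 37 C → luminescence read at 0, 8, 16, 24, 32, 40 h.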
# [3] = qHTS RealTime-Glo MT Cell Viability Assay in HepG2 cells - 8 hour (AID 1224873); note: nearly all actives have a fitted effect of over 55% in size
# Summary of the method: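 HepG2 cells (600/well) mixed with RealTime-Glo MT reagent, settled 5 h at 37 C/5% CO2 before compound addition. Nonlytic NanoLuc luminescence from viable-cell prosubstrate reduction read repeatedly during 40 h treatment at 37 C.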
# [4] = qHTS RealTime-Glo MT Cell Viability Assay in HEK293 cells - 40 hour (AID 1224874); settings: RealTime-Glo luminescence; max response: stronger effect = lower value; note: nearly all actives have a fitted effect of over 50% in size; note: potency is the fitted concentration of half-maximal effect
# Summary of the method: (§3)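 Kinetic, non-lysing viability readout. Seed HEK293 (600/well) with reagent, incubate 5 h at 37 C/5% CO2, pin 23 nL compound in DMSO, incubate at 37 C, read luminescence at 0, 8, 16, 24, 32, 40 h.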
# [5] = A CellTox Green Cytotoxicity Assay to monitor cytotoxicity in HEK293 cells - 24 hour (AID 1224875); note: series mostly up to about 77 µM; nearly all actives have a fitted effect of over 45% in size
# Summary of the method: as §1
# [6] = A CellTox Green Cytotoxicity Assay to monitor cytotoxicity in HepG2 cells - 16 hour (AID 1224876); note: nearly all actives have a fitted effect of over 45% in size; note: potency is the fitted concentration of half-maximal effect
# Summary of the method: (§4)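 Cytotoxicity was tracked as dead-cell DNA fluorescence in HepG2 cells treated with test compounds at 37 C; each time-point value comes from one kinetic series spanning 0, 8, 16, 24, 32 and 40 h.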
# [7] = qHTS RealTime-Glo MT Cell Viability Assay in HepG2 cells - 32 hour (AID 1224877); note: nearly all actives have a fitted effect of over 55% in size; note: potency is the fitted concentration of half-maximal effect
# Summary of the method: (§5)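 Real-time, nonlytic viability: 600 HepG2 cells/well mixed with NanoLuc enzyme plus prosubstrate; 5 h settle, compound (DMSO) added by pintool; luminescence monitored over 40 h at 37 C.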
# [8] = A CellTox Green Cytotoxicity Assay to monitor cytotoxicity in HepG2 cells - 24 hour (AID 1224878); note: nearly all actives have a fitted effect of over 45% in size; note: potency is the fitted concentration of half-maximal effect
# Summary of the method: as §4
# [9] = A CellTox Green Cytotoxicity Assay to monitor cytotoxicity in HepG2 cells - 40 hour (AID 1224879); note: nearly all actives have a fitted effect of over 40% in size; note: potency is the fitted concentration of half-maximal effect
# Summary of the method: as §4
# [10] = qHTS RealTime-Glo MT Cell Viability Assay in HEK293 cells - 0 hour (AID 1224880); note: nearly all actives have a fitted effect of over 45% in size; note: potency is the fitted concentration of half-maximal effect
# Summary of the method: as §3
# [11] = A CellTox Green Cytotoxicity Assay to monitor cytotoxicity in HEK293 cells - 32 hour (AID 1224881); note: nearly all actives have a fitted effect of over 40% in size
# Summary of the method: as §1
# [12] = A CellTox Green Cytotoxicity Assay to monitor cytotoxicity in HepG2 cells - 0 hour (AID 1224882); note: nearly all actives have a fitted effect of over 35% in size
# Summary of the method: as §4
# [13] = A CellTox Green Cytotoxicity Assay to monitor cytotoxicity in HepG2 cells - 32 hour (AID 1224883); note: nearly all actives have a fitted effect of over 50% in size; note: potency is the fitted concentration of half-maximal effect
# Summary of the method: as §4
# [14] = qHTS RealTime-Glo MT Cell Viability Assay in HepG2 cells - 16 hour (AID 1224885); note: nearly all actives have a fitted effect of over 50% in size
# Summary of the method: as §5
# [15] = qHTS RealTime-Glo MT Cell Viability Assay in HEK293 cells - 24 hour (AID 1224886); note: nearly all actives have a fitted effect of over 50% in size; note: potency is the fitted concentration of half-maximal effect
# Summary of the method: as §2
# [16] = A CellTox Green Cytotoxicity Assay to monitor cytotoxicity in HEK293 cells - 16 hour (AID 1224888); note: nearly all actives have a fitted effect of over 35% in size
# Summary of the method: as §1
# [17] = qHTS RealTime-Glo MT Cell Viability Assay in HepG2 cells - 0 hour (AID 1224889); note: nearly all actives have a fitted effect of over 50% in size; note: potency is the fitted concentration of half-maximal effect
# Summary of the method: as §5
# [18] = A CellTox Green Cytotoxicity Assay to monitor cytotoxicity in HepG2 cells - 8 hour (AID 1224890); note: nearly all actives have a fitted effect of over 45% in size
# Summary of the method: as §4
# [19] = A CellTox Green Cytotoxicity Assay to monitor cytotoxicity in HEK293 cells - 8 hour (AID 1224884); note: nearly all actives have a fitted effect of over 35% in size
# Summary of the method: as §1
# [20] = qHTS RealTime-Glo MT Cell Viability Assay in HEK293 cells - 8 hour (AID 1224887)
# Summary of the method: as §3
compound,measurement,setting,value
O=C(C(Cl)(Cl)Cl)C(Cl)(Cl)Cl,Potency,[1],inactive
same,Potency,[2],inactive
same,Potency,[3],inactive
same,max response,[4],-7.45%
same,Potency,[5],inactive
same,Potency,[6],inactive
same,Potency,[7],inactive
same,Potency,[8],inactive
same,Potency,[9],inactive
same,Potency,[10],inactive
same,Potency,[11],inactive
same,Potency,[12],inactive
same,Potency,[13],inactive
same,Potency,[14],inactive
same,Potency,[15],inactive
same,Potency,[16],inactive
same,Potency,[17],inactive
same,Potency,[18],inactive
O=C(NC(=O)c1c(F)cccc1F)Nc1ccc(OC(F)(F)C(F)OC(F)(F)F)c(Cl)c1 (stereo not drawn),Potency,[1],inactive
same,Potency,[2],inactive
same,Potency,[3],inactive
same,max response,[4],-1.18%
same,Potency,[5],inactive
same,Potency,[6],inactive
same,Potency,[7],inactive
same,Potency,[8],inactive
same,Potency,[9],inactive
same,Potency,[10],inactive
same,Potency,[11],inactive
same,Potency,[12],inactive
same,Potency,[13],inactive
same,Potency,[19],inactive
same,Potency,[14],inactive
same,Potency,[15],inactive
same,Potency,[16],inactive
same,Potency,[17],inactive
same,Potency,[18],inactive
Cc1ccc(N)cc1C,Potency,[1],inactive
same,Potency,[2],inactive
same,Potency,[3],inactive
same,max response,[4],13.4%
same,Potency,[5],inactive
same,Potency,[6],inactive
same,Potency,[7],inactive
same,Potency,[8],inactive
same,Potency,[9],inactive
same,Potency,[10],inactive
same,Potency,[11],inactive
same,Potency,[12],inactive
same,Potency,[13],inactive
same,Potency,[14],inactive
same,Potency,[15],inactive
same,Potency,[16],inactive
same,Potency,[17],inactive
same,Potency,[18],inactive
CCOC(=O)C(Cl)C(C)=O (stereo not drawn),Potency,[1],inactive
same,Potency,[2],inactive
same,Potency,[3],inactive
same,max response,[4],-9.27%
same,Potency,[5],inactive
same,Potency,[6],inactive
same,Potency,[7],inactive
same,Potency,[8],inactive
same,Potency,[9],24.8 µM (active)
same,Potency,[10],inactive
same,Potency,[11],inactive
same,Potency,[12],inactive
same,Potency,[13],24.8 µM (active)
same,Potency,[14],inactive
same,Potency,[15],inactive
same,Potency,[20],inactive
same,Potency,[16],inactive
same,Potency,[17],inactive
same,Potency,[18],inactive
Brc1ccccc1,Potency,[1],inactive
same,Potency,[2],inactive
same,Potency,[3],inactive
same,max response,[4],-2.8%
same,Potency,[5],inactive
same,Potency,[6],inactive
same,Potency,[7],inactive
same,Potency,[8],inactive
same,Potency,[9],inactive
same,Potency,[10],inactive
same,Potency,[11],inactive
same,Potency,[12],inactive
same,Potency,[13],inactive
same,Potency,[19],inactive
same,Potency,[14],inactive
same,Potency,[15],inactive
same,Potency,[16],inactive
same,Potency,[18],inactive
C=CC(C)=O,Potency,[1],inactive
same,Potency,[2],inactive
same,Potency,[3],inactive
same,max response,[4],4.78%
same,Potency,[5],inactive
same,Potency,[6],inactive
same,Potency,[8],inactive
same,Potency,[9],inactive
same,Potency,[10],inactive
same,Potency,[11],inactive
same,Potency,[12],inactive
same,Potency,[13],inactive
same,Potency,[19],inactive
same,Potency,[14],inactive
same,Potency,[15],inactive
same,Potency,[20],inactive
same,Potency,[16],inactive
same,Potency,[17],inactive
C=CC(=O)OCC(C)O (stereo not drawn),Potency,[1],inactive
same,Potency,[2],inactive
same,Potency,[3],inactive
same,max response,[4],21.2%
same,Potency,[5],inactive
same,Potency,[6],inactive
same,Potency,[7],inactive
same,Potency,[8],inactive
same,Potency,[9],inactive
same,Potency,[10],inactive
same,Potency,[11],inactive
same,Potency,[12],inactive
same,Potency,[13],inactive
same,Potency,[14],inactive
same,Potency,[15],inactive
same,Potency,[20],inactive
same,Potency,[16],inactive
same,Potency,[17],inactive
same,Potency,[18],inactive
CCCCC(CC)COP(=O)(Oc1ccccc1)Oc1ccccc1 (stereo not drawn),Potency,[1],inactive
same,Potency,[2],inactive
same,Potency,[3],inactive
same,max response,[4],-24.3%
same,Potency,[5],inactive
same,Potency,[6],inactive
same,Potency,[7],inactive
same,Potency,[8],inactive
same,Potency,[9],inactive
same,Potency,[10],inactive
same,Potency,[11],inactive
same,Potency,[12],inactive
same,Potency,[13],inactive
same,Potency,[19],inactive
same,Potency,[14],inactive
same,Potency,[20],inactive
same,Potency,[16],inactive
same,Potency,[18],inactive
CN1C[C@H](CNC(=O)OCc2ccccc2)C[C@@H]2c3cccc4c3c(cn4C)C[C@H]21,Potency,[1],inactive
same,Potency,[2],21.3 µM (active)
same,Potency,[3],inactive
same,Potency,[4],23.9 µM (active)
same,Potency,[5],inactive
same,Potency,[6],23.9 µM (active)
same,Potency,[7],23.9 µM (active)
same,Potency,[8],26.8 µM (active)
same,Potency,[9],23.9 µM (active)
same,Potency,[10],inactive
same,Potency,[11],inactive
same,Potency,[12],inactive
same,Potency,[13],26.8 µM (active)
same,Potency,[19],inactive
same,Potency,[15],21.3 µM (active)
same,Potency,[16],inactive
same,Potency,[17],inactive
same,Potency,[18],inactive
O=C(O)C(F)(F)C(F)(F)C(F)(F)C(F)(F)C(F)(F)C(F)(F)C(F)(F)C(F)(F)C(F)(F)F,Potency,[1],inactive
same,Potency,[2],inactive
same,Potency,[3],inactive
same,max response,[4],1.42%
same,Potency,[5],inactive
same,Potency,[6],inactive
same,Potency,[7],inactive
same,Potency,[8],inactive
same,Potency,[9],inactive
same,Potency,[10],inactive
same,Potency,[11],inactive
same,Potency,[12],inactive
same,Potency,[13],inactive
same,Potency,[19],inactive
same,Potency,[14],inactive
same,Potency,[15],inactive
same,Potency,[16],inactive
O=S1(=O)OC(c2cc(Br)c(O)c(Br)c2)(c2cc(Br)c(O)c(Br)c2)c2ccccc21,Potency,[1],inactive
same,Potency,[2],inactive
same,Potency,[3],inactive
same,max response,[4],11.5%
same,Potency,[5],inactive
same,Potency,[6],inactive
same,Potency,[8],inactive
same,Potency,[9],inactive
same,Potency,[10],10 µM (active)
same,Potency,[11],inactive
same,Potency,[12],inactive
same,Potency,[13],inactive
same,Potency,[19],inactive
same,Potency,[14],inactive
same,Potency,[15],inactive
same,Potency,[20],inactive
same,Potency,[16],inactive
same,Potency,[17],6.34 µM (active)
same,Potency,[18],inactive
ClCc1ccccc1,Potency,[1],inactive
same,Potency,[2],inactive
same,Potency,[3],inactive
same,max response,[4],2.64%
same,Potency,[5],inactive
same,Potency,[6],inactive
same,Potency,[7],inactive
same,Potency,[8],inactive
same,Potency,[9],inactive
same,Potency,[10],inactive
same,Potency,[11],inactive
same,Potency,[12],inactive
same,Potency,[13],inactive
same,Potency,[14],inactive
same,Potency,[15],inactive
same,Potency,[20],inactive
same,Potency,[16],inactive
same,Potency,[17],inactive
same,Potency,[18],inactive
CC(=O)C(C)(C)C,Potency,[1],inactive
same,Potency,[2],inactive
same,Potency,[3],inactive
same,max response,[4],8.72%
same,Potency,[5],inactive
same,Potency,[6],inactive
same,Potency,[7],inactive
same,Potency,[8],inactive
same,Potency,[9],inactive
same,Potency,[10],inactive
same,Potency,[11],inactive
same,Potency,[12],inactive
same,Potency,[13],inactive
same,Potency,[14],inactive
same,Potency,[15],inactive
same,Potency,[20],inactive
same,Potency,[16],inactive
same,Potency,[17],inactive
same,Potency,[18],inactive
NC(=O)C(Cl)(Cl)Cl,Potency,[1],inactive
same,Potency,[2],inactive
same,Potency,[3],inactive
same,max response,[4],16.8%
same,Potency,[5],inactive
same,Potency,[6],inactive
same,Potency,[7],inactive
same,Potency,[8],inactive
same,Potency,[9],inactive
same,Potency,[10],inactive
same,Potency,[11],inactive
same,Potency,[12],inactive
same,Potency,[13],inactive
same,Potency,[19],inactive
same,Potency,[14],inactive
same,Potency,[15],inactive
same,Potency,[16],inactive
same,Potency,[17],inactive
same,Potency,[18],inactive
